Data on seven compounds can be found in ChEMBL document CHEMBL2218924, “A broad activity screen in support of a chemogenomic map for kinase signalling research and drug discovery” (Biochem J, 2013).

In test [1] the target is Vascular endothelial growth factor receptor 3 (Homo sapiens) (UniProt P35916). As to conditions: at 10 µM.
The target in test [2] is Macrophage colony-stimulating factor 1 receptor (Homo sapiens) (UniProt P07333). Particulars: at 1 µM.
For test [3] the target is unchanged. Particulars: at 10 µM.
The target in test [4] is Tyrosine-protein kinase Fyn (Homo sapiens) (UniProt P06241). As to conditions: at 1 µM.
The target is the same in test [5]. As to conditions: at 10 µM.
Test [6] concerns the target T1, Mitogen-activated protein kinase kinase kinase kinase 2 (Homo sapiens) (UniProt Q12851).
T1 sequence (whole entry): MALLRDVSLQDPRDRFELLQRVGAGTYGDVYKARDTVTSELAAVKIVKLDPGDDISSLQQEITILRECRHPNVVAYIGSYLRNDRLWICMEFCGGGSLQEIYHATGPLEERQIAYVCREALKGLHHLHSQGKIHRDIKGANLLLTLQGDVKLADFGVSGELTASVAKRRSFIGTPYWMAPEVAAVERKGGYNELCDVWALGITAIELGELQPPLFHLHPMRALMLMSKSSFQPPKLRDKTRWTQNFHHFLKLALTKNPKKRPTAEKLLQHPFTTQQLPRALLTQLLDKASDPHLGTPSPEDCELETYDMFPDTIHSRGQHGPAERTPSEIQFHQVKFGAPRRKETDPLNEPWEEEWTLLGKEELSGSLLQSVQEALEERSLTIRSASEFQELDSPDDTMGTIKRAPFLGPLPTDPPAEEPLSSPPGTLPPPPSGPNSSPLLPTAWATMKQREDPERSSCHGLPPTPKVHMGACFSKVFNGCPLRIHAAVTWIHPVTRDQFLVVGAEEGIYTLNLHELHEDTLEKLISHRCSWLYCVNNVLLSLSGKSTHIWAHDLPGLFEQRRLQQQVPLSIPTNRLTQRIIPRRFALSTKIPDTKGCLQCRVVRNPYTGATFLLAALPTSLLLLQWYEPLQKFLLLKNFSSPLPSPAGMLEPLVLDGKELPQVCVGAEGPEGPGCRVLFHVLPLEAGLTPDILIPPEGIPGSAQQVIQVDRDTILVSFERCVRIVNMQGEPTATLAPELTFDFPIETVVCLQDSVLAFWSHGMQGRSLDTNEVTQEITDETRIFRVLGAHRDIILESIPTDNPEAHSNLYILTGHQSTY
As to conditions: at 1 µM.

Test [7] concerns the target T1, Mitogen-activated protein kinase kinase kinase kinase 2 (Homo sapiens). Particulars: at 10 µM.
For test [8], the target named is G protein-coupled receptor kinase 5 (Homo sapiens) (UniProt P34947). As to conditions: at 10 µM.
Test [9] concerns the target Glycogen synthase kinase-3 alpha (Homo sapiens) (UniProt P49840). Particulars: at 1 µM.
For test [10] the target is unchanged. Particulars: at 10 µM.
Test [11] has as its target Glycogen synthase kinase-3 beta (Homo sapiens) (UniProt P49841). Particulars: at 1 µM.
For test [12] the target is unchanged. As to conditions: at 10 µM.
The target of test [13] is Homeodomain-interacting protein kinase 1 (Homo sapiens) (UniProt Q86Z02). As to conditions: at 1 µM.
For test [14] the target is unchanged. As to conditions: at 10 µM.
Test [15] has as its target Homeodomain-interacting protein kinase 2 (Homo sapiens) (UniProt Q9H2X6). As to conditions: at 1 µM.
For test [16] the target is unchanged. As to conditions: at 10 µM.
The target of test [17] is Homeodomain-interacting protein kinase 3 (Homo sapiens) (UniProt Q9H422). As to conditions: at 1 µM.
The target of test [18] is G protein-coupled receptor kinase 6 (Homo sapiens) (UniProt P43250). As to conditions: at 10 µM.
The target of test [19] is T2, Rhodopsin kinase GRK7 (Homo sapiens) (UniProt Q8WTQ7).
T2 sequence (whole entry): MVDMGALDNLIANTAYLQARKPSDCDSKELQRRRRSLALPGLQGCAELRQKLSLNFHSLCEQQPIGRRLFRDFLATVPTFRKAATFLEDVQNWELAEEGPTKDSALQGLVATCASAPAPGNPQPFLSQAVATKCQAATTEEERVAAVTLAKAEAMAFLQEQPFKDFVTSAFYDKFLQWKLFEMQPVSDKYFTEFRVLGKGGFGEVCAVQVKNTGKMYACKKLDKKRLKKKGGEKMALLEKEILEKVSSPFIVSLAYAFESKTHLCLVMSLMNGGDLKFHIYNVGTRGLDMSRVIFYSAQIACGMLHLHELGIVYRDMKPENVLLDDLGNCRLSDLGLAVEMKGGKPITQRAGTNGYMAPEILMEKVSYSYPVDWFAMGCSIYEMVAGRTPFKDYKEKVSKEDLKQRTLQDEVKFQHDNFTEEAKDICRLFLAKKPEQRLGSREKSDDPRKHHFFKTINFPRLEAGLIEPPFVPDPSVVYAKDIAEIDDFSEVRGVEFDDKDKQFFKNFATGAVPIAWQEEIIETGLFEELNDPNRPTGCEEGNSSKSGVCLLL
As to conditions: at 1 µM.

Test [20] addresses T2, Rhodopsin kinase GRK7 (Homo sapiens). As to conditions: at 10 µM.

Sequence of G protein-coupled receptor kinase 5 (Homo sapiens) (P34947 whole entry, looked up): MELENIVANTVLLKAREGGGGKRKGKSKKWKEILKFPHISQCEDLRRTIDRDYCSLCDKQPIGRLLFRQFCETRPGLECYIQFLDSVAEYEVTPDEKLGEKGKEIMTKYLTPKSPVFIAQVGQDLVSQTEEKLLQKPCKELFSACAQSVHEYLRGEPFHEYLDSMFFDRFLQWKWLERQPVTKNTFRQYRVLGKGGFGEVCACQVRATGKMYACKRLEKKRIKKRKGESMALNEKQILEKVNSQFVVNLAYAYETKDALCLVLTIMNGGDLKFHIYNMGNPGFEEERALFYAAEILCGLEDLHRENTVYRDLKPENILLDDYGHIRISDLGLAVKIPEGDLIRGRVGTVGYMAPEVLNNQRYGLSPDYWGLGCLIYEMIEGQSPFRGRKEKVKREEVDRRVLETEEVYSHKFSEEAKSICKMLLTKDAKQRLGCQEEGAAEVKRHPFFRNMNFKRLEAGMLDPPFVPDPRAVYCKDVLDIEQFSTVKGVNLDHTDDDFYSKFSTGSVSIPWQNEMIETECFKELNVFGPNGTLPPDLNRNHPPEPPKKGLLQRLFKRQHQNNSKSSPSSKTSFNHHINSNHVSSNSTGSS
Sequence of G protein-coupled receptor kinase 6 (Homo sapiens) (P43250 whole entry, looked up): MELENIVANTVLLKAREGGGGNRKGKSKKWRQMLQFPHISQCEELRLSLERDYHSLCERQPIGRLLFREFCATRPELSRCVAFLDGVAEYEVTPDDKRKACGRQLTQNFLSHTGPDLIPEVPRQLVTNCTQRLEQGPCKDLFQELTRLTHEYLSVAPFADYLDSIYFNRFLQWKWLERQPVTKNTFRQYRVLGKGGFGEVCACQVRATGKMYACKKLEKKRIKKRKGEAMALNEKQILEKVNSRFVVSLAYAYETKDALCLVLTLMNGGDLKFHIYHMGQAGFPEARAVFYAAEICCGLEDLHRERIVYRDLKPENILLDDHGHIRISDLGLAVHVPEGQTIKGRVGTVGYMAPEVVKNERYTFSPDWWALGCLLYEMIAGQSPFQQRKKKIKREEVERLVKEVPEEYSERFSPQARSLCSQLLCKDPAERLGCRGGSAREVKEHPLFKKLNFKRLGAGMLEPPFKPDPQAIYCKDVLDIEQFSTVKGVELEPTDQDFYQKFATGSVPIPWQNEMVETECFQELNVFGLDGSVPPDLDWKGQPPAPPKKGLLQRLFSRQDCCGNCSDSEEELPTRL
Sequence of Vascular endothelial growth factor receptor 3 (Homo sapiens) (P35916 whole entry): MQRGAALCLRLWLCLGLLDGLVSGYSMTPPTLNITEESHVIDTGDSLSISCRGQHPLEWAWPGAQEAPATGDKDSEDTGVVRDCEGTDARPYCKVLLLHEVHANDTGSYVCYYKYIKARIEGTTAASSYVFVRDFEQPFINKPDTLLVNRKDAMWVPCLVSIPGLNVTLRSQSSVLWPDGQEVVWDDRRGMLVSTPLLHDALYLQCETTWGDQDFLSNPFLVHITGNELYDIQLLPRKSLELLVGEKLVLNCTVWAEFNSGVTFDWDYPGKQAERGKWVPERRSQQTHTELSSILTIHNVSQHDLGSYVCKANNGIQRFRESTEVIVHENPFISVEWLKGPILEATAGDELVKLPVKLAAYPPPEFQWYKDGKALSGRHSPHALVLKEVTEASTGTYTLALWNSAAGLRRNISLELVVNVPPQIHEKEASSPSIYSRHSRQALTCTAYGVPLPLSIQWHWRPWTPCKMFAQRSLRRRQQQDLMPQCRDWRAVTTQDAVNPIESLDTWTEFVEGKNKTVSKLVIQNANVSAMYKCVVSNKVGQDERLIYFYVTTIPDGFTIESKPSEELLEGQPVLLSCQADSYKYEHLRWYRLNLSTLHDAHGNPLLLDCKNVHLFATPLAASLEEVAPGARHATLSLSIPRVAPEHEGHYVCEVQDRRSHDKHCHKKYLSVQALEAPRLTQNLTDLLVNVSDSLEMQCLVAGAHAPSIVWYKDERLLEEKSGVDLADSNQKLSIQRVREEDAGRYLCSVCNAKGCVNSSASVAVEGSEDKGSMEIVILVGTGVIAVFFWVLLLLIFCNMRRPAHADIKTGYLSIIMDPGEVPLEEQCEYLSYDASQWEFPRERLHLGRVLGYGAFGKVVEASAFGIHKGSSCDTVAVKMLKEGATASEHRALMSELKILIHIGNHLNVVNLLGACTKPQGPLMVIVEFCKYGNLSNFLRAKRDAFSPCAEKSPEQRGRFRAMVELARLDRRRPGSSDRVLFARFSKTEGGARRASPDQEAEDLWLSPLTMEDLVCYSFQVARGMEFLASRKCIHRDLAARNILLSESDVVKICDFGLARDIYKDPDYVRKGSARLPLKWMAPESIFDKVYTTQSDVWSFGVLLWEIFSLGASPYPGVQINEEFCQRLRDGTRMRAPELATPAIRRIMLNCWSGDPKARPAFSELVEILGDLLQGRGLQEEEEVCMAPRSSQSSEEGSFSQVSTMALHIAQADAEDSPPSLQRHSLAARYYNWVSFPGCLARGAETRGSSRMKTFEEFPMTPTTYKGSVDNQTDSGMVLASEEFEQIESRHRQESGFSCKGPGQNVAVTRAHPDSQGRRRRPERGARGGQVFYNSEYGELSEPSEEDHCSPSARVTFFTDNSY
Sequence of Homeodomain-interacting protein kinase 3 (Homo sapiens) (Q9H422 whole entry, looked up): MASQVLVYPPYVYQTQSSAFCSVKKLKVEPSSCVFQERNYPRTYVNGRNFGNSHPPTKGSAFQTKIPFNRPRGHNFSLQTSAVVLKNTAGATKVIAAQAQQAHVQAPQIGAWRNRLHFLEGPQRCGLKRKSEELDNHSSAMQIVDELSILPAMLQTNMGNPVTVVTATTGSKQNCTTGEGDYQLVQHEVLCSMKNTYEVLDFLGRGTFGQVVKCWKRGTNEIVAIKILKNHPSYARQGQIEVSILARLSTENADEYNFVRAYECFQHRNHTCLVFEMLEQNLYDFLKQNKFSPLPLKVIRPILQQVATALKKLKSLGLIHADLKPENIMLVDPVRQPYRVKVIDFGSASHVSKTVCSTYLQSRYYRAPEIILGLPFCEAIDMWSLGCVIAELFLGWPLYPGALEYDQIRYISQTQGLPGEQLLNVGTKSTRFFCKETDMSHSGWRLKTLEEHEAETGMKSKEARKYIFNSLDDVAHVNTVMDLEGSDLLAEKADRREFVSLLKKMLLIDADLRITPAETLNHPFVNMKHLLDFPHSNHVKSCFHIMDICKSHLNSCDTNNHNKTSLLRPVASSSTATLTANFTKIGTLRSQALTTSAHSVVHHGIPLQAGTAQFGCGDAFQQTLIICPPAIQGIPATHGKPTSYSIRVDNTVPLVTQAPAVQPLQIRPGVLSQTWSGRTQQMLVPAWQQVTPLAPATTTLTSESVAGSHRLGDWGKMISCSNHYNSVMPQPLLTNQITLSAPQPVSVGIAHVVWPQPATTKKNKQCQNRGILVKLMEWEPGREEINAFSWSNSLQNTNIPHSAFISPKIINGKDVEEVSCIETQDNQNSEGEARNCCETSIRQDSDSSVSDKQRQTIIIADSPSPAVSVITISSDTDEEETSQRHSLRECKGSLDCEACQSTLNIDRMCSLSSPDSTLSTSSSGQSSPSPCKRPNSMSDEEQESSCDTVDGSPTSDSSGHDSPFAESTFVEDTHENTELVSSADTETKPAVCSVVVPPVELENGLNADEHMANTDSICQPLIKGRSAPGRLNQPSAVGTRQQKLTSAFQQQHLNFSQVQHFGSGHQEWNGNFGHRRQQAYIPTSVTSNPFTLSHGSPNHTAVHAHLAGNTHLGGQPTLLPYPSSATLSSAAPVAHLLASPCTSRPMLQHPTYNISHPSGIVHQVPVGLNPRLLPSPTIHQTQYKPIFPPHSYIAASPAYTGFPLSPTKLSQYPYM
Sequence of Tyrosine-protein kinase Fyn (Homo sapiens) (P06241 2-537 limits assumed): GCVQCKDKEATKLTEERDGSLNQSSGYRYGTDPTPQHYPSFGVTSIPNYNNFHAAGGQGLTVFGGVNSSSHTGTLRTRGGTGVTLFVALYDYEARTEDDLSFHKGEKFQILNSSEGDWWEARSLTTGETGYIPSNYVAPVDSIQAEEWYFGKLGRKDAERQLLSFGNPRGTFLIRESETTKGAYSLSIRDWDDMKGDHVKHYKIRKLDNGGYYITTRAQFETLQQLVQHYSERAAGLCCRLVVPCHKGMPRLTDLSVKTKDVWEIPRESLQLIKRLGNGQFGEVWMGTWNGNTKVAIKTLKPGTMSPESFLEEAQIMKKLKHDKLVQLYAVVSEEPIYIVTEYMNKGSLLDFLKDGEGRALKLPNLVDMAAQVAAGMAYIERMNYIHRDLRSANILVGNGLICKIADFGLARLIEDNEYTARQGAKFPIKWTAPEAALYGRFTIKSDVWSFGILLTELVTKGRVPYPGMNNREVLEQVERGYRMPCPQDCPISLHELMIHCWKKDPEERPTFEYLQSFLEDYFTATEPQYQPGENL
Sequence of Glycogen synthase kinase-3 alpha (Homo sapiens) (P49840 2-483 limits assumed): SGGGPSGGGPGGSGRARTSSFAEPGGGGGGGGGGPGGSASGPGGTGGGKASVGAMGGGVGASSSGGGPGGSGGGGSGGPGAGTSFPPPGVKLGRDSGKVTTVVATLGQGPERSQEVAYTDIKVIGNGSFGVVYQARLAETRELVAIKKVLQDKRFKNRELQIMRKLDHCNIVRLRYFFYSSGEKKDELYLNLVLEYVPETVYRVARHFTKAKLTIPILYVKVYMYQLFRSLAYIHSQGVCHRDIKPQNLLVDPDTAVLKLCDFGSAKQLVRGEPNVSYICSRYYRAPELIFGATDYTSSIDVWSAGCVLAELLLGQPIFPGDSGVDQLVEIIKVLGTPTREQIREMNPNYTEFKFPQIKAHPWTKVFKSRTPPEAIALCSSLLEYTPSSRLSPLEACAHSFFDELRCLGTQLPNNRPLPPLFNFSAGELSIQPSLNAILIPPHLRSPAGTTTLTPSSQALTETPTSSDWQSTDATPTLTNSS

For the compound `Nc1nc(Nc2ccc(S(N)(=O)=O)cc2)nn1C(=S)Nc1c(F)cccc1F`, the residual activity in test [1] is -1%; in [2], 5%; in test [3], 0%; in test [4] it was 6%; in test [5] it was -1%; in test [6], 1%. Also, the residual activity in [7] is -1%; in [8], 30%; in [9], 3%; in [10], 2%; in test [11], 4%; in test [12] it was 0%. For the same compound, the residual activity in test [13] was 30%; in test [14], 47%; in test [15] it was 12%; in test [16], 0%; in test [17] it was 25%.

For the compound `COc1cc2ncnc(Nc3ccc(NC(=O)c4ccccc4)cc3)c2cc1OC`, the residual activity came out at 14% in [1]; 84% in test [2]; 79% in test [3]; 100% in test [4]; 48% in test [5]; 70% in [7]. For the same compound, the residual activity in test [8] came to 89%; in test [18], 94%; in [19], 110%; in [20], 95%; in test [11], 97%; in test [12], 104%. Also, the residual activity came out at 102% in test [13]; 97% in test [14]; 99% in test [15]; 87% in test [16]; 101% in [17].

`CO[C@H]1C[C@@H]2CC[C@@H](C)[C@@](O)(O2)C(=O)C(=O)N2CCCC[C@H]2C(=O)O[C@H]([C@H](C)C[C@@H]2CC[C@@H](O)[C@H](OC)C2)CC(=O)[C@H](C)/C=C(\C)[C@@H](O)[C@@H](OC)C(=O)[C@H](C)C[C@H](C)/C=C/C=C/C=C/1C`: the residual activity in test [1] came out at 106%; in test [2], 85%; in test [3], 65%; in test [4] it was 88%; in [5] it was 95%; in test [6], 85%. Also, the residual activity is 79% in test [7]; 99% in [8]; 83% in test [18]; 94% in test [19]; 86% in test [20]; 117% in test [9]. In addition, the residual activity is 193% in test [10]; 96% in test [11]; 91% in [13]; 101% in [14]; 103% in [15]; 99% in test [16]. Further, the residual activity in [17] stood at 91%.

`Cn1nc2c3c(cccc31)C(=O)c1ccccc1-2`: the residual activity in [1] amounted to 16%; in [2] it was 72%; in test [3], 51%; in test [4] it was 65%; in test [5] it was 3%; in test [6] it was 60%. Besides, the residual activity worked out at 19% in test [7]; 98% in [8]; 92% in test [19]; 81% in test [20]; 86% in [9]; 74% in test [10]. The residual activity stood at 108% in test [11]; 107% in [12]; 105% in test [13]; 96% in [14]; 79% in test [15]; 36% in test [16]. The residual activity in test [17] came out at 90%.

As for `O=C1NC(=O)/C(=C/c2ccc3c(c2)OC(F)(F)O3)S1`, the residual activity in test [1] stood at 83%; in [2] it was 56%; in [3], 72%; in test [4], 93%; in test [5], 79%; in [6], 106%. The residual activity in [7] is 87%; in test [8], 101%; in test [18], 87%; in [19] it was 107%; in test [20] it was 93%; in test [9], 100%. Besides, the residual activity in test [10] came to 92%; in test [11] it was 93%; in test [12], 90%; in test [13] it was 99%; in test [14] it was 98%; in test [15], 104%. In addition, the residual activity worked out at 76% in test [16] and 89% in test [17].

Turning to `CC#CC(=O)Nc1cc2c(Nc3ccc(F)c(Cl)c3)ncnc2cn1`, the residual activity turned out to be 93% in [1]; 88% in test [2]; 83% in test [3]; 96% in [4]; 88% in [5]; 91% in [6]. Besides, the residual activity in test [7] was found to be 84%; in test [8] it was 93%; in [18], 83%; in [19], 98%; in test [20], 76%; in test [9], 129%. For the same compound, the residual activity in [10] turned out to be 125%; in [11], 97%; in test [12], 82%; in test [13], 98%; in test [14], 111%; in test [15] it was 103%. Further, the residual activity came to 103% in test [16] and 88% in test [17].

Turning to `C[C@@H](N)[C@H]1CC[C@H](C(=O)Nc2ccncc2)CC1`, the residual activity amounted to 104% in test [1]; 98% in test [2]; 110% in [3]; 111% in test [4]; 112% in test [5]; 88% in test [7]. For the same compound, the residual activity is 90% in test [8]; 106% in test [18]; 97% in test [19]; 89% in [20]; 75% in test [9]; 68% in [10]. Besides, the residual activity in test [11] came out at 105%; in test [12], 84%; in [13] it was 102%; in test [14] it was 109%; in [15], 103%; in test [16] it was 101%. Moreover, the residual activity in [17] came to 91%.
